# Experiments:
# Settings in all cases: concentration: 1 μM, replicates: in singlicate; n = 1
# VRK2 = test system: VRK2
# WEE1 = test system: WEE1
# WEE2 = test system: WEE2
# WNK1 = test system: WNK1
# WNK2 = test system: WNK2
# WNK3 = test system: WNK3
# WNK4 = test system: WNK4
# YANK1 = test system: T1, YANK1
# T1 construct: gene STK32A
# YANK2 = test system: T2, YANK2
# T2 construct: gene STK32B
# YANK3 = test system: T3, YANK3
# T3 construct: gene STK32C
# YES = test system: T4, YES
# T4 construct: gene YES1
# YSK1 = test system: T5, YSK1
# T5 construct: gene STK25
# YSK4 = test system: T6, YSK4
# T6 construct: gene MAP3K19
# ZAK = test system: ZAK
# ZAP70 = test system: ZAP70
# p38-alpha = test system: T7, p38-alpha
# T7 construct: gene MAPK14
# p38-beta = test system: T8, p38-beta
# T8 construct: gene MAPK11
# p38-delta = test system: p38-delta
# p38-gamma = test system: T9, p38-gamma
# T9 construct: gene MAPK12
# 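Note: KINOMEscan kinase panel screen.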
SMILES,%Inh (VRK2) [%],%Inh (WEE1) [%],%Inh (WEE2) [%],%Inh (WNK1) [%],%Inh (WNK2) [%],%Inh (WNK3) [%],%Inh (WNK4) [%],%Inh (YANK1) [%],%Inh (YANK2) [%],%Inh (YANK3) [%],%Inh (YES) [%],%Inh (YSK1) [%],%Inh (YSK4) [%],%Inh (ZAK) [%],%Inh (ZAP70) [%],%Inh (p38-alpha) [%],%Inh (p38-beta) [%],%Inh (p38-delta) [%],%Inh (p38-gamma) [%]
Fc1cccc(COc2nnc(-c3ccc4c(c3)CCO4)o2)c1,0,0,19,0,0,0,0,0,0,19,0,0,31,0,0,15,0,4,0
Cc1cccc(-c2nc(Nc3ccc4[nH]ncc4c3)c3ccccc3n2)n1 [GW857175],0,4,0,0,51,40,50,17,0,59,13,0,19,0,31,0,32,0,50
Cc1c(O)cccc1Nc1ccnc2ccc(C(F)(F)F)cc12.Cl [GW466413],26,0,0,23,17,21,1,0,10,15,20,0,11,1,0,0,0,24,0
Cc1cccc(-c2nc(-c3ccc(S(C)(=O)=O)cc3)sc2-c2ccnc(NCCc3ccccc3)c2)c1,0,0,9,0,0,0,0,0,13,14,0,11,0,29,9,82,40,12,16
CCn1c(-c2ccccn2)nc2cnccc21 [SB-736398],26,0,0,0,3,37,36,0,0,32,3,100,44,5,6,0,0,23,0
O=C(Nc1n[nH]c2cc(-c3cccc(F)c3F)ccc12)C1CC1 [SB-733894],0,0,0,0,0,0,0,0,0,0,0,0,74,0,60,0,2,0,24
Cc1cc(-c2ccc3c(c2)CC[C@@H](N[C@@H](C)c2ccccc2)C3)cnc1N.Cl [GW412617],0,18,11,0,0,7,0,2,4,33,4,0,100,1,0,0,0,25,0
Cc1cccc(-c2nc(Nc3ccncc3)c3ccccc3n2)n1 [GW855857],0,23,8,0,0,0,0,0,0,0,0,0,0,4,0,16,1,0,24
Cc1cccc(-c2cc(Nc3ccncc3)c3ccccc3n2)n1 [GSK223675],0,20,0,4,0,1,0,2,0,0,0,8,13,82,0,12,0,42,22
Cc1cc(NCC(c2ccccc2)c2ccccc2)nc(NCc2ccc(C(F)(F)F)cc2)n1 [GW497681],0,11,0,0,0,27,37,0,0,0,0,0,13,0,7,7,0,45,0
COc1ccc(CNC(=O)NC2CCN(c3ccnc(Nc4cc(OC)c(OC)c(OC)c4)n3)C2)cc1 (centres unmarked) [GSK1379748],14,5,0,7,30,30,52,0,0,0,0,9,13,5,3,12,0,26,0
COc1cc2ncn(-c3cc(OCC4CCCO4)c(C(N)=O)s3)c2cc1OC (centres unmarked) [GSK204607],19,9,3,0,8,12,35,9,0,0,12,22,53,6,0,0,0,37,0
COc1ccc(Nc2nccc(-c3cccc(NC(=O)c4cc5cc(F)ccc5[nH]4)c3)n2)cc1 [GSK1229782],27,33,16,11,12,31,59,3,0,30,29,31,79,22,0,27,0,45,48
COc1ccc2nc(-c3cccc(C)n3)nc(Nc3ccncc3)c2c1 [GSK204919],33,0,2,5,3,8,9,19,2,18,13,0,13,0,0,58,0,12,0

# Reference: article PMC5540273 (PLoS ONE, 2017)
